High-throughput results (PubChem BioAssay)
KB-V1 cytotox: kills drug-selected multidrug resistant KB-V1 cells; KB-V1 MDR cells viability, CellTiter-Glo, 72 h; Potency, µM (titrated, usually from 46.1 µM), usual class: cytotoxic; 400,000 tested, 3.4% active; further: nearly all actives have a fitted effect of over 60% in size
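In this primary screen, KB-V1 cells overexpressing P-gp are incubated with library compounds (lowest to highest concentration) for 72 h at 37 degrees C before a luminescent ATP viability read.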
DT40 TDP1 CPT: growth inhibition of DT40 Tdp1-/-;hTDP1 cells with camptothecin (screen for TDP1 inhibitors); 420,000 tested, 12% active; chicken DT40 Tdp1-/-;hTDP1 cells + 20 nM CPT, ATP luminescence, 48 h; Potency, µM (titrated, usually from 46.2 µM), for inactives: top-dose activity change, negative = growth inhibition, most hits filed as inhibitors; further: nearly all actives have a fitted effect of over 55% in size
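Chicken DT40 Tdp1-/- cells complemented with human TDP1, 400 cells/well, exposed to compounds plus 20 nM camptothecin for at least 48 h at 37 C; viability read as ATP content by CellTiter-Glo luminescence.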
HT1080NT lethal: kills 2HG-producing HT-1080-NT fibrosarcoma cells; HT-1080-NT fibrosarcoma viability, CellTiter-Glo ATP luminescence, 48 h; Potency, µM (titrated, usually from 46.1 µM), without a hit: at the highest dose activity, negative = less viability, hits mostly cytotoxic; 360,000 tested, 1.6% active;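 further: NT is the 2HG producing partner of a matched IDH1 knockdown line; 0% = DMSO-treated cells and -100% = media-only wells without cells; nearly all actives have a fitted effect of over 55% in size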
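Fibrosarcoma NT cells, 750 per well in 5% FBS RPMI, were exposed to compound for 48 hours. Viability: CellTiter-Glo luminescence.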
TDP1 cell noCPT: qHTS for Inhibitors of human tyrosyl-DNA phosphodiesterase 1 (TDP1): qHTS in cells in absence of CPT. DT40 Tdp1-/- hTDP1 cells, no CPT, ATP luminescence, 48 h. Potency, µM (series often up to 46.2 µM), for the others: top-dose activity change, negative = growth inhibition, hits mostly inhibitors. 420,000 tested, 15% active; further: nearly all actives have a fitted effect of over 55% in size
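Chicken DT40 Tdp1-/- cells stably complemented with human TDP1 were seeded at 400 cells/well with DMSO in place of 20 nM camptothecin. After compound pinning, cells grew at least 48 hr at 37 °C; viability read by CellTiter-Glo luminescence.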
HT1080 IDH1KD tx: HT-1080 IDH1 knockdown cell toxicity (counter line); 360,000 tested, 2% active; HT-1080 IDH1 knockdown viability, ATP luminescence, 48 h; Potency, µM (series often up to 46.1 µM), inactives show top-dose activity, negative = toxicity, most hits filed as cytotoxic;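 further: 0% = DMSO wells and -100% = cell-free medium wells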
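After a 2 h attachment period, IDH1KD HT-1080 cells took pin-transferred compound for 48 h at 37 °C; ATP-based luminescence after 10 min room-temperature reagent incubation reported viability.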
KB-3-1 cytotox: kills parental KB-3-1 adenocarcinoma cells | 400,000 tested, 1.4% active | Potency, µM (series often up to 46.1 µM), usual class: cytotoxic | KB-3-1 viability, CellTiter-Glo ATP luminescence, 72 h | AID 1347075; further: nearly all actives have a fitted effect of over 60% in size
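72 h, 37 °C compound treatment of KB-3-1 parental cells; CellTiter-Glo added, 10 min, luminescence read. Data corrected against DMSO-only plates and normalized before curve fitting.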
Starred values were filed as active, the others as inactive; [ ] = another dose, or the depositor's remark. The list is not random: actives were taken first. Their share in the collection is about 19%. The call rests on the fitted dose curve; in most records, active means well fitted curve in the direction sought with a large enough effect; inconclusive means small, poorly fitted or top-dose-only effect, or another doubt; inactive means no such curve, though single readings can be large; an effect the other way counts as inactive or inconclusive. Unless noted, on the % scale 0 is the no-effect control and ±100 the full control effect; potency means the concentration at half of the fitted maximal effect.

Cc1ccc(C(=O)NC2(C(F)(F)F)N=C(c3ccccc3)N(Cc3ccccc3)C2=O)cc1 (configuration not stated) was read as KB-V1 cytotox inactive, DT40 TDP1 CPT inconclusive, TDP1 cell noCPT 25.9µM* and KB-3-1 cytotox inactive.
O=C(c1ccc(CSc2ccc(Cl)cc2)cc1)N1CCCC1 was read as KB-V1 cytotox inactive, DT40 TDP1 CPT inconclusive, HT1080NT lethal 1.7%, TDP1 cell noCPT inconclusive, HT1080 IDH1KD tx -2.9% and KB-3-1 cytotox inactive.
O=C(CN(C(=O)c1csnn1)c1ccccc1F)NC1CCCCC1 was read as KB-V1 cytotox inactive, DT40 TDP1 CPT -12.2%, HT1080NT lethal 10.7%, TDP1 cell noCPT -14.1%, HT1080 IDH1KD tx 1.1% and KB-3-1 cytotox inactive.
Screening CCc1nnc(NC(=O)CSc2nnc(-c3ccccc3OC)n2-c2ccc(C)cc2)s1 returned KB-V1 cytotox inactive, DT40 TDP1 CPT -24.3%, HT1080NT lethal -15.5%, TDP1 cell noCPT inconclusive, HT1080 IDH1KD tx -18.0% and KB-3-1 cytotox inactive.
CS(=O)(=O)N1CCN(c2ccccc2NC(=O)c2cc(Br)ccc2Cl)CC1 was read as KB-V1 cytotox inactive, DT40 TDP1 CPT 11.6%, HT1080NT lethal -16.0%, TDP1 cell noCPT inconclusive, HT1080 IDH1KD tx -12.6% and KB-3-1 cytotox inconclusive.
For COc1ccc(-c2c([C@H]3[C@H]4C=CC[C@@H](C)[C@@H]4C(=O)N3Cc3ccccc3)ccc3ccccc23)cc1 the results were KB-V1 cytotox inactive, DT40 TDP1 CPT 10.3µM*, HT1080NT lethal inconclusive, TDP1 cell noCPT 10.3µM*, HT1080 IDH1KD tx inconclusive and KB-3-1 cytotox inconclusive.
Screening CC1(C)Cc2ccccc2C(CSc2ccccc2C(=O)O)=N1 returned KB-V1 cytotox inactive, DT40 TDP1 CPT -22.9%, HT1080NT lethal -10.3%, TDP1 cell noCPT inconclusive, HT1080 IDH1KD tx 13.2% and KB-3-1 cytotox inactive.
Screening Cc1cc(Nc2cccc(Cl)c2)nc2ccc(NC(=O)c3cncc(Br)c3)cc12 returned KB-V1 cytotox inconclusive, DT40 TDP1 CPT 4.61µM*, TDP1 cell noCPT 5.17µM* and KB-3-1 cytotox inconclusive.
For Cc1cc(-c2ccccc2)nc(N/N=C/c2ccc(O)cc2)n1 the results were KB-V1 cytotox inconclusive, DT40 TDP1 CPT 11.6µM*, HT1080NT lethal inconclusive, TDP1 cell noCPT inconclusive, HT1080 IDH1KD tx inconclusive and KB-3-1 cytotox 20.6µM*.
`Cc1cccc(NC(=O)c2ccc(-c3ccccc3[N+](=O)[O-])o2)c1` gave KB-V1 cytotox inconclusive, DT40 TDP1 CPT 0.5%, HT1080NT lethal -3.8%, TDP1 cell noCPT inconclusive, HT1080 IDH1KD tx -0.6% and KB-3-1 cytotox inactive.
`CC(C)(C)C(=O)Nc1ccccc1C(=O)Nc1cc(Cl)ccc1Cl` gave KB-V1 cytotox 16.4µM*, DT40 TDP1 CPT inconclusive, HT1080NT lethal 3.7%, TDP1 cell noCPT inconclusive, HT1080 IDH1KD tx -0.5% and KB-3-1 cytotox inactive.
Cc1cc(NCCC(C)C)n2nc(C)c(-c3ccccc3)c2n1 was read as KB-V1 cytotox 20.6µM*, DT40 TDP1 CPT inconclusive, HT1080NT lethal inconclusive, TDP1 cell noCPT inconclusive, HT1080 IDH1KD tx inconclusive and KB-3-1 cytotox inactive.
For C#CC[N+](C)(C)CCCCCCCCC the results were KB-V1 cytotox inactive, DT40 TDP1 CPT 2.31µM*, HT1080NT lethal inconclusive, TDP1 cell noCPT 2.31µM*, HT1080 IDH1KD tx inconclusive and KB-3-1 cytotox 5.8µM*.
Screening CC1CN(C(=O)COC(=O)c2cncc(Br)c2)CC(C)O1 (configuration not stated) returned KB-V1 cytotox inactive, DT40 TDP1 CPT -5.3%, HT1080NT lethal -0.1%, TDP1 cell noCPT 14.2%, HT1080 IDH1KD tx -0.7% and KB-3-1 cytotox inactive.
Screening CC1=C(C(=O)N2CCOCC2)CC(CC(=O)NCc2ccco2)C(=O)N1CCC1=CCCCC1 (configuration not stated) returned KB-V1 cytotox inactive, DT40 TDP1 CPT -10.5%, HT1080NT lethal 2.5%, TDP1 cell noCPT inconclusive, HT1080 IDH1KD tx -3.6% and KB-3-1 cytotox inactive.
